What all share (assay): NCI-60 one-dose screen, 48 h (100 = growth as untreated, 0 = no growth, -100 = all killed)
Settings in all cases: 10 µM unless noted

The subject of test [1] is RPMI-8226 leukemia.
For test [2], the system named is OVCAR-8 ovarian.
Test [3] concerns OVCAR-5 ovarian.
Test [4] relates to OVCAR-4 ovarian.
The test system of test [5] is SK-OV-3 ovarian.
Test [6] has as its system IGROV1 ovarian.
Test [7] has as its system OVCAR-3 ovarian.
The test system of test [8] is HS 578T breast.
The test system of test [9] is NCI/ADR-RES ovarian.
For test [10], the system named is T-47D breast.
Test [11] concerns BT-549 breast.
For test [12], the system named is MDA-MB-435 melanoma.
For test [13], the system named is SW-620 colon.
Test [14] deals with MCF7 breast.
For test [15], the system named is HCT-116 colon.
Test [16] relates to HCC-2998 colon.
For test [17], the system named is KM12 colon.

This is part of a sample that, as a whole, favours compounds with a hit. Of some 83,000 tested, about 20% had one in any assay.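 Testing used 96-well plates and a 48-hour single-concentration exposure. Example: -40 means 40% of the starting cells died.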 Unmarked numbers belong to inactive results. Activity calls are given as the source filed them. The calls were made as follows: active = growth percent below 10; inactive = the rest.

Regarding `CC(=O)Oc1cccc(S(=O)(=O)n2cc(C(=O)C(=O)Nc3ccncc3)c3ccccc32)c1`, the growth in [1] is 65.2%; in [2], 89.7%; in test [3], 90.8%; in [4], 78%; in test [5], 92.5%; in [6] it was 84.7%. The growth in test [7] was 101%; in test [8], 98.5%; in test [9], 80.2%; in test [10], 73.6%; in test [11], 83.8%; in test [12], 38.5%. The growth is 98% in [13]; 79.5% in test [14]; 76.6% in [15]; 84.3% in [16]; 83.6% in test [17].

In the case of `COc1ccc(/C=C2\CN(Cc3cn(CCNc4ccnc5cc(Cl)ccc45)nn3)C/C(=C\c3ccc(OC)c(OC)c3)C2=O)cc1OC`, the growth in test [1] was -1.73% (active); in [2], -3.77% (active); in [3] it was 18.1%; in [4], 29.8%; in [5] it was 4.28% (active); in test [6], 7.35% (active). In addition, the growth in test [7] was -13.9% (active); in test [8], 23.4%; in test [9], 103%; in [10], 32.9%; in test [11] it was -31.6% (active); in test [12] it was -5.87% (active). Further, the growth is 0.355% (active) in test [13], 28% in test [14], -85.3% (active) in test [15] and -35.7% (active) in test [17].

In the case of `COc1ccc(C2=Nn3c(nnc3-n3nc(C)cc3C)SC2)cc1`, the growth is 20.9% in test [1]; 17.6% in test [2]; 48.7% in test [3]; 61.1% in [4]; -3.05% (active) in test [5]; 32.2% in test [6]. Also, the growth in [7] was -47.9% (active); in [8] it was 7.5% (active); in [9] it was 10.7%; in [10], 77.6%; in [11], 18.6%; in test [12], -16.1% (active). Moreover, the growth in test [13] was 21.7%; in [14], 16.9%; in test [15], 5.57% (active); in test [16], 4.24% (active); in test [17], 10%.

Turning to `CCCCCCCC/C=C/CCCCCCCC1=NC(C)(C)CN1C(C)(C)CO`, the growth in test [1] was -21.7% (active); in test [2], 37.1%; in test [3], 65.1%; in test [4] it was 42.5%; in [5], 70.3%; in [6], 1.53% (active). In addition, the growth in test [7] was 55.4%; in test [8], 65.9%; in test [9], 56%; in [10] it was -10.2% (active); in test [11], 76.3%; in [12], -18.9% (active). Further, the growth in test [13] is -85.1% (active); in test [14], -44.3% (active); in [15] it was -99.4% (active); in test [16] it was -93.4% (active); in test [17] it was -91.5% (active).

Consider `Cc1ccc(S(=O)(=O)c2nc(-c3ccccc3)oc2S(C)(=O)=O)cc1`, for which the growth in test [1] is 8.94% (active); in [2] it was 54.7%; in test [3], 66%; in test [4] it was 80.5%; in test [5], 76.6%; in [6], 65.6%. The growth in test [7] was -86.8% (active); in test [8] it was 91.2%; in [9], 85.1%; in [10] it was -42.6% (active); in test [11], 53.4%; in test [12], 59.4%. For the same compound, the growth in test [13] is -29.2% (active); in [14] it was 3.86% (active); in test [15], -61.8% (active); in [16], 97.4%; in test [17], 76.4%.

Take `O=c1c2sc3ncccc3c2nnn1-c1ccccc1`: the growth was 99% in [1]; 104% in test [2]; 101% in [3]; 103% in [4]; 105% in test [5]; 106% in [6]. Further, the growth in [7] is 112%; in test [8], 108%; in [9], 107%; in test [10] it was 85.4%; in test [11] it was 108%; in [12], 101%. Moreover, the growth in test [13] was 109%; in [14], 90.6%; in test [15], 113%; in test [17], 106%.

As for `CN(C)c1cccc2c(S(=O)(=O)/N=C(\N)Nc3nc4ccccc4s3)cccc12`, the growth in [1] was 62%; in test [2] it was 70.6%; in [3], 84.2%; in [4], 82.4%; in [5] it was 46.6%; in [6], 51.7%. In addition, the growth in [7] is 8.44% (active); in [8], 68%; in test [9] it was 48%; in test [10], 39.6%; in [11] it was 47.5%; in test [12], -11.5% (active). Further, the growth in [13] is 31%; in [14], 29.6%; in test [15], 42.4%; in [16] it was 70.4%; in [17], 35.7%.

`COc1ccc(C2C=C(c3ccc(N)cc3)N=C3SC=CN32)cc1OC` (stereo not given): the growth was 101% in [1]; 98.7% in test [2]; 108% in test [3]; 102% in test [4]; 115% in test [5]; 101% in test [6]. For the same compound, the growth in test [7] was 107%; in test [8], 127%; in [9], 106%; in [10] it was 102%; in [11], 108%; in test [12] it was 106%. For the same compound, the growth is 112% in test [13], 98.6% in test [14], 107% in test [15] and 99.5% in test [17].

With `O=C(Nc1cccc(-n2cc(-c3ccncc3)c(-c3ccc(Cl)c(O)c3)n2)c1)c1ccc(N2CCOCC2)c(C(F)(F)F)c1`, the growth is 5.19% (active) in [1]; 37% in test [2]; 116% in test [3]; 108% in test [4]; 74.2% in test [5]; 96.8% in test [6]. Further, the growth was 56% in test [7]; 15.5% in test [8]; 43.9% in [9]; 69.4% in test [10]; 63.6% in test [11]; 35.2% in [12]. The growth is 6.29% (active) in test [13]; 60.6% in test [14]; 29.7% in test [15]; 56.4% in test [16]; 30.6% in [17].

Source of the values: PubChem BioAssay (NCI).
